Composite z-score and z-score data for 4 compounds are collected here from PubChem BioAssay.

Assay [1] concerns Wnt5a (protein binding on small-molecule microarray). Kind of assay: Wnt5a binders on small-molecule microarray, primary screen, biophysical, 635/667 nm fluorescence (AID 1142).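 Also: fluorescence read at 667 nm with signal to noise per printed feature.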 The following applies: 635 nm fluorescence, higher = more signal.
The nature of assay [2]: cell viability in Huh7 cells, primary screen, cytotoxicity control for HCV replication inhibitor project, CellTiter-Glo luminescence, basal, 48 h (AID 1143).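 Also: Huh7 hepatoma cells carrying a hepatitis C replication reporter with no stimulus; test concentration not given here.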 The following applies: Huh7 HCV replicon, higher = more signal, called active from +8 up or from −8 down. For orientation: In ATP-based viability assays light output follows the ATP content of the culture.
Assay [3] in a line: P. aeruginosa biofilm formation inhibitors, primary screen, PAO1 strain, BacTiter-Glo luminescence, LB-PBS (AID 1144). The following applies: 12 h, higher = more signal.
Assay [4] is described as follows: CREB reporter modulators without forskolin, primary screen, cell-based, PC12, CRE-LacZ reporter, unstimulated (AID 1145). To be noted: no forskolin, luminescence, 4.5 h, higher = more signal, called active from +8 up or from −8 down.
A short description of assay [5]: CREB reporter modulators under forskolin, primary screen, cell-based, PC12, CRE-LacZ reporter, forskolin-stimulated (AID 1146).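 Also: PC12 cells with 6xCRE LacZ reporter stimulated by forskolin 10 µM; beta-galactosidase reporter signal reflecting CREB driven transcription.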 The following applies: luminescence, 4.5 h, higher = more signal, called active from +8 up or from −8 down.
The target of assay [6] is Streptavidin (Streptomyces avidinii) (UniProt P22629). In words: streptavidin binders on small-molecule microarray, primary screen, artefact control for SMM compound annotation, biophysical, 635/667 nm fluorescence (AID 1147).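 Also: signal reflects streptavidin binding to arrayed compounds as a control protein.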 To be noted: streptavidin binding, higher = more signal.
Streptavidin (Streptomyces avidinii), sequence (P22629 whole entry, looked up): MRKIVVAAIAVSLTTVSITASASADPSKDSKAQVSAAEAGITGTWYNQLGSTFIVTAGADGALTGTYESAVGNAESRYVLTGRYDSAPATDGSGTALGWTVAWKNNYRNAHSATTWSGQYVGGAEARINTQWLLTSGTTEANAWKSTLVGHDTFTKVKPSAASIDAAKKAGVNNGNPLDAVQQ
Assay [7] can be described thus: small-molecule binders of probe aInhba, primary screen, biochemical, small-molecule microarray, 635/667 nm fluorescence (AID 1148).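 Also: score merges 667nm spot fluorescence with signal-to-noise for antibody binding to printed compounds.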 The following applies: higher = more signal.
In assay [8] the target is Torsin-1A (Homo sapiens) (UniProt O14656). Kind of assay: torsin A binders from cell lysate, primary screen, small-molecule microarray, wild-type, 635/667 nm (AID 1149). The following applies: COS7 hTOR1A-WT lysate, 635 nm fluorescence, higher = more signal.
Torsin-1A (Homo sapiens), sequence (O14656 whole entry, looked up): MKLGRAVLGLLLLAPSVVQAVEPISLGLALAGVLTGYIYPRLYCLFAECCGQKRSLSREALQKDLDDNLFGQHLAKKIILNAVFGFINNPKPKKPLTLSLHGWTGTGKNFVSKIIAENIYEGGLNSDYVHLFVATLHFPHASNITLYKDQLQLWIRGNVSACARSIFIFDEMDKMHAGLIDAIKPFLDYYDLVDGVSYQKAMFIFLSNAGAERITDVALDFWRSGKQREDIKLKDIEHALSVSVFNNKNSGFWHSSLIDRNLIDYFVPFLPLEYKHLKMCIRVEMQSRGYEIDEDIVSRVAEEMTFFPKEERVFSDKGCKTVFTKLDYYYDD
The target is the same in assay [9]. In words: small-molecule binders of mutant TOR1A in lysate, primary screen, cell lysate, small-molecule microarray, COS7 lysate, 635/667 nm fluorescence (AID 1150).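 Also: score pools 667 nm emission and signal to noise measuring lysate protein binding.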 To be noted: COS7 hTOR1A mutant lysate, 635 nm fluorescence, higher = more signal.
For assay [10], the system named is Sonic hedgehog protein (Shh). Kind of assay: small-molecule binders of Shh protein, primary screen, biochemical, small-molecule microarray, 635/667 nm fluorescence (AID 1151).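 Also: Shh protein binding to compounds spotted on small-molecule microarray slides; score combines spot fluorescence intensity with signal-to-noise across triplicate slides.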 The following applies: small-molecule microarray binding, 635 nm fluorescence; higher = more signal.
Assay [11] is described as follows: E. coli DRC41 culture turbidity changes, primary screen, E. coli filamentation inducer project, strain DRC41, OD650, 48 h (AID 1152).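 Also: E. coli MC1000 strain DRC41 lacking acrAB efflux pump and sulA.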 To be noted: E. coli DRC41 (acrAB sulA), higher = more signal, called active from +8 up or from −8 down.
Assay [12] can be described thus: small-molecule binders of probe aLefty1, primary screen, biochemical, small-molecule microarray, 635/667 nm fluorescence (AID 1153).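 Also: score merges spot fluorescence with signal-to-noise ratio from the scanned slide images.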 The following applies: higher = more signal.
Assay [13] is described as follows: PSAC antagonists in infected red cells, primary screen, cell-based, P. falciparum Indochina, OD700, 1 h (AID 1154). To be noted: P. falciparum Indochina infected RBC osmotic lysis, higher = more signal, called active from +8 up or from −8 down.
Assay [14] can be described thus: PSAC antagonists in infected red cells, primary screen, cell-based, P. falciparum Indochina, OD700, 2 h (AID 1155).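 Also: lysis reports solute entry through the parasite surface anion channel PSAC; channel blockers reduce lysis of infected cells.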 To be noted: P. falciparum Indochina infected erythrocytes, osmotic lysis OD700; higher = more signal, called active from +8 up or from −8 down.
Assay [15] in a line: osmotic lysis modulators in infected erythrocytes, primary screen, PSAC antagonist project, cell-based, P. falciparum Indochina, OD700, 3 h (AID 1156). The following applies: higher = more signal, called active from +8 up or from −8 down.
Assay [16] is described as follows: PSAC antagonists in infected red cells, primary screen, cell-based, P. falciparum Indochina, OD700, 18 h (AID 1157). The following applies: P. falciparum Indochina infected erythrocytes, osmotic lysis OD700, 18 h; higher = more signal, called active from +8 up or from −8 down.
The nature of assay [17]: modulators of S6 phosphorylation in cells, primary screen, cell-based, A549, cytoblot, luminescence, serum-stimulated (AID 1158).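 Also: serum-stimulated A549 lung adenocarcinoma cells; signal is phosphorylated S6 detected by cytoblot immunostaining with HRP secondary.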 The following applies: A549 phospho-S6 cytoblot, 5 h, higher = more signal.
Assay [18] deals with NADPH oxidase 2 (Homo sapiens) (UniProt P04839). In words: NOX2-dependent H2O2 signal modulators, primary screen, NOX inhibitor project, cell-based, HEK293-NOX2, PMA-stimulated, Amplex Red fluorescence (AID 1159). Also: test concentration not given here. The following applies: 45 min, higher = more signal, called active from +8 up or from −8 down.
NADPH oxidase 2 (Homo sapiens), sequence (P04839 whole entry, looked up): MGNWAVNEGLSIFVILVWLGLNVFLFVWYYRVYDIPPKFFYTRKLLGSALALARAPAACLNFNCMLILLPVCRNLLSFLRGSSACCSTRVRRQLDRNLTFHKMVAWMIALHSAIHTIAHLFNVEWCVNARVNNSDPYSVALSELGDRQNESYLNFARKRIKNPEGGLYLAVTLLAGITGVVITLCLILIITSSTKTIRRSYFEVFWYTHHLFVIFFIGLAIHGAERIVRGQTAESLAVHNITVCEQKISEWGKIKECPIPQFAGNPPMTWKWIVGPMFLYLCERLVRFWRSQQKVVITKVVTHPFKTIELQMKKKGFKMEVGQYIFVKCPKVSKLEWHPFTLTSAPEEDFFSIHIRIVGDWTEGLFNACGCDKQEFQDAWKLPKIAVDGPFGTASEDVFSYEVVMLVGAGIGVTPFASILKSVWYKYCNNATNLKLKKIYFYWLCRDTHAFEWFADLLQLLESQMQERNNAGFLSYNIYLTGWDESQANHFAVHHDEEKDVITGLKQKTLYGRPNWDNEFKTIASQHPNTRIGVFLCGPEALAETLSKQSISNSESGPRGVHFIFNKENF
In assay [19] the target is NADPH oxidase 4 (Homo sapiens) (UniProt Q9NPH5). Kind of assay: NOX4-dependent H2O2 signal modulators, primary screen, NOX inhibitor project, cell-based, HEK293-NOX4, tetracycline-induced, Amplex Red fluorescence (AID 1160). The following applies: 45 min, higher = more signal, called active from +8 up or from −8 down.
NADPH oxidase 4 (Homo sapiens), sequence (Q9NPH5 whole entry, looked up): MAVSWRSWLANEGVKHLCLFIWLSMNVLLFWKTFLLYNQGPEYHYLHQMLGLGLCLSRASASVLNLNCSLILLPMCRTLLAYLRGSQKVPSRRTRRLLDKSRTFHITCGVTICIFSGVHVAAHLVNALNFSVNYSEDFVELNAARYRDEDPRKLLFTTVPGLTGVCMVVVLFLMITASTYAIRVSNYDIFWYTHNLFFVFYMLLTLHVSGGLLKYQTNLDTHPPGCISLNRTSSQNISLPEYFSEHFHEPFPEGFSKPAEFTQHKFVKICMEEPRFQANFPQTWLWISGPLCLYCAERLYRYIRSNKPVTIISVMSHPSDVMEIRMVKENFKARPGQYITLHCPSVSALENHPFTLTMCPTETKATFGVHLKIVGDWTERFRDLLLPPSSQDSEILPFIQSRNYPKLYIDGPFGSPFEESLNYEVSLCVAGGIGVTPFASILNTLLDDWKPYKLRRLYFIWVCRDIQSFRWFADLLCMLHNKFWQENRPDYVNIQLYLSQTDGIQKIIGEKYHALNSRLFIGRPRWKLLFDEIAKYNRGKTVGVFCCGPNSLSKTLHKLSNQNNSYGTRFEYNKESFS
Assay [20] addresses NADPH oxidase 5 (Homo sapiens) (UniProt Q96PH1). In words: NOX5-dependent H2O2 signal modulators, primary screen, NOX inhibitor project, cell-based, HEK293-NOX5, Amplex Red fluorescence (AID 1161). The following applies: HEK293-NOX5, ionomycin, 45 min, higher = more signal.

Activity calls are given as the source filed them. Unless noted, no rule for the calls is given here.

NADPH oxidase 5 (Homo sapiens), sequence (Q96PH1 whole entry, looked up): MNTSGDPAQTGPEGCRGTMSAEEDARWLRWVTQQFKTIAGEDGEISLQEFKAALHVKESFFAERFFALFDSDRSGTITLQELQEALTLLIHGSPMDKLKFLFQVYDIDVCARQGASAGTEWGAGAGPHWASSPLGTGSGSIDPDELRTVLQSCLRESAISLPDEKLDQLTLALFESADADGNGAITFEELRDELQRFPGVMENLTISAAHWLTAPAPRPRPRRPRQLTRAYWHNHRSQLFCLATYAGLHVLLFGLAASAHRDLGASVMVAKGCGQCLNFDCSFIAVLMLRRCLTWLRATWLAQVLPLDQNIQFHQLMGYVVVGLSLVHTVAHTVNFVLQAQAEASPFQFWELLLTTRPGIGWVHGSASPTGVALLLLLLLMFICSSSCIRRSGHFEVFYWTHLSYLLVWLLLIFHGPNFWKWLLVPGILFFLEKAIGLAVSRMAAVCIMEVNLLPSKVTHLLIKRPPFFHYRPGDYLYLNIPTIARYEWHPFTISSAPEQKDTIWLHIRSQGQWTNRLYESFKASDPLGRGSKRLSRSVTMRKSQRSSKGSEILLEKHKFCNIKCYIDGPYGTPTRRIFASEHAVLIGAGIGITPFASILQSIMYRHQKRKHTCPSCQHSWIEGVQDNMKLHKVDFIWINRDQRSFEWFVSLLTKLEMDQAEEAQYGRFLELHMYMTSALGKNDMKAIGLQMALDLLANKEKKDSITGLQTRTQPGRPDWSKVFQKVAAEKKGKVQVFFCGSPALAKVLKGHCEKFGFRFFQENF

For `COCCOC(=O)N1C(=O)[C@@]2(c3ccccc31)[C@H](c1ccc(OCCO)cc1)N1[C@H](c3ccccc3)[C@H](c3ccccc3)OC(=O)[C@H]1[C@@H]2C(=O)N1CCCCCCC1`, the composite z-score in assay [1] came to 2.44; in [6], 4.09; in assay [7], 2.11; in [8], 3.76; in assay [9], 3.68; in assay [10] it was 2.29. The compound further showed a composite z-score in [12] of 2.77. The z-score in [2] is -2.59 (inactive); in assay [3] it was -0.302 (inactive); in assay [4], -0.329 (inactive); in assay [5], 3.39 (inactive); in [11], -0.906 (inactive); in assay [13] it was 22.8 (active). Also, the z-score in assay [14] was 7.62 (inactive); in assay [15], 0.586 (inactive); in assay [16] it was 1.64 (inactive); in assay [17], -0.0785; in assay [18], 0.918 (inactive); in assay [19] it was 0.901 (inactive). Also, in assay [20], the z-score was determined as 1.33.

On to `COCCOC(=O)N1C(=O)[C@@]2(c3cc(C#CCCO)ccc31)[C@H](C(=O)N1CCCCCCC1)[C@H]1C(=O)O[C@H](c3ccccc3)[C@H](c3ccccc3)N1[C@@H]2c1ccccc1OCCO`, for which the composite z-score in assay [1] was 0.985; in assay [6] it was 2.6; in assay [7], 1.3; in assay [8] it was 1.22; in assay [9] it was 1.62; in [10] it was 1.68. Moreover, in assay [12], the composite z-score was 2.52. The z-score in assay [2] is -2.07 (inactive); in assay [3], 0.893 (inactive); in [4], 0.0655 (inactive); in [5], -0.823 (inactive); in assay [11], -0.82 (inactive); in assay [13], 0.56 (inactive). The z-score in assay [14] was 0.654 (inactive); in assay [15] it was 0.0531 (inactive); in assay [16] it was 0.336 (inactive); in [17] it was -0.319; in assay [18] it was 1.96 (inactive); in [19], 0.843 (inactive). For the same compound, in assay [20], the z-score came to 1.73.

Take `C=C(COC)/C(=C/C[C@@H](OC(C)=O)c1ccc(CO)o1)c1cc(C(=O)OC)ccc1OC`: the composite z-score in assay [1] was -0.0561; in assay [6], -0.367; in assay [7], -0.0933; in assay [8], -0.5; in assay [9], 0.666; in assay [10], 1.64. In [12], the composite z-score was 0.051. Further, the z-score in assay [2] is 0.0759 (inactive); in assay [3], -0.921 (inactive); in [4] it was -0.0602 (inactive); in assay [5], 1.12 (inactive); in [11], 0.265 (inactive); in assay [13], 1.56 (inactive). Moreover, the z-score is 0.362 (inactive) in assay [14]; 0.389 (inactive) in assay [15]; 0.0621 (inactive) in [16]; 0.187 in assay [17]; 0.184 (inactive) in [18]; -0.207 (inactive) in assay [19]. In assay [20], this compound yielded a z-score of 0.13.

For `COC(=O)[C@@]1(Cc2ccc(OC)cc2)[C@H]2c3cc(C(=O)N4CCCC4)n(Cc4cc(C)n(C)n4)c3C[C@H]2CN1C(=O)c1ccccc1`, the composite z-score was 0.973 in [1]; 1.92 in assay [6]; 0.605 in assay [7]; 0.544 in assay [8]; 0.24 in assay [9]; -0.319 in [10]. Also, in assay [12], the composite z-score stood at 0.947. In addition, the z-score in [2] was -0.434 (inactive); in assay [3] it was 0.463 (inactive); in assay [4], -0.375 (inactive); in assay [5], 0.543 (inactive); in assay [11] it was -0.703 (inactive); in assay [13], 1.46 (inactive). Besides, the z-score in [14] is 0.279 (inactive); in [15], 0.63 (inactive); in [16], 0.494 (inactive); in assay [17] it was -0.458; in [18], 0.755 (inactive); in [19], -0.134 (inactive). This compound also displayed a z-score in [20] of -2.8.
